Screen size: about 320,000 compounds; about 200 (0.062%) were called active. A call without a number means that no potency is given here. About 6% were inconclusive and are not listed. Calls follow the shape of the dose curve; as a rule, active = well fitted activation curve with a large enough effect; inconclusive = small, poorly fitted or top-dose-only effect; inactive = no such curve, though single readings can be large or run the other way. This excerpt belongs to a sample that is enriched for actives.
assay: qHTS assay for re-activators of p53 using a Luc reporter; conditions: H1299 p53-A138V BP100-luciferase reporter, luminescence, 24 h; series mostly up to 92.2 µM; also: nearly all actives have a fitted effect of over 45% in size
How it was run: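 p53-null H1299 cells stably carrying temperature-sensitive p53-A138V and a BP100-luciferase reporter were pinned with compounds (4-point, 1:5 series) and held 24 hrs at 37 deg C. Luminescence was read 10 min after detection reagent.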
Potency is read from the fitted curve at half-maximal effect.

| SMILES | Potency |
| --- | --- |
| CSCCC1NC(=O)N(CC(=O)Nc2cccc(S(=O)(=O)N3CCCCCC3)c2)C1=O (stereo not given) | inactive |
| CCCc1cc(=O)[nH]c(SCC(=O)Nc2ccc(C(=O)Nc3ccccc3OC)cc2)n1 | inactive |
| CC(C)(C)OC(=O)C[C@@H]1C/C=C\C[C@@H](CC(=O)N[C@@H](CO)Cc2ccccc2)C(=O)N2CCC[C@H]2COC1=O | inactive |
| C#CCOCCOCCOCCNc1nc(N2CCN(C(=O)[C@H](CCC(=O)O)n3cc(CN)nn3)CC2)nc(N2CCN(C(=O)[C@H](CCC(=O)O)n3cc(CN)nn3)CC2)n1 | inactive |
| COc1cc(S(=O)(=O)N2CCN(C(=O)C3CC3)CC2)ccc1NC(C)=O | inactive |
| O=C(Nc1cccc(S(=O)(=O)N2CCCCC2)c1)c1cncc(Br)c1 | inactive |
| O=C(COC(=O)c1ccncc1)Nc1ccc2c(c1)OCO2 | inactive |
| CC(C)(C)OC(=O)C[C@@H]1C/C=C\C[C@H](CC(=O)N[C@@H](CO)Cc2ccccc2)C(=O)N[C@H](Cc2ccccc2)COC1=O | inactive |
| O=C(CSc1ncn[nH]1)Nc1ccc(Br)cc1Br | inactive |
| COc1ccc(/C=C/C(=O)OCC(=O)NC2CCCCCC2)cc1OC | inactive |
| CC(=O)N(O)CCCCCNC(=O)CCC(=O)N(O)CCCCCNC(=O)CCC(=O)N(O)CCCCCNC(=O)CCC(=O)O | inactive |
| CN=C(Nc1cccc(S(=O)(=O)N2CCOCC2)c1)c1ccccc1 | inactive |
| Cc1ccc(C(=O)COC(=O)c2cccc(N3C(=O)c4c(C)nc5ccccc5c4C3=O)c2)cc1C | 35.5 µM (active) |
| O=S(=O)(c1cccs1)N1CCN(CCOc2ccccc2)CC1 | inactive |
| CN(C(=O)c1cccc(NC(=O)C2CCN(C(=O)OC(C)(C)C)CC2)c1)C1CCC1 | inactive |
| COc1ccc(C/C(C)=N/NC(=O)c2cc(C)oc2C)cc1 | inactive |
| O=C(C[C@@H]1C/C=C\CCC(=O)OC[C@@H]2CCCN2C1=O)NCCO | inactive |
| Cc1ccc2c(c1)NC(=O)[C@@]1(C)[C@@H](c3ccccc3)[C@H]3COc4ccc(Cl)cc4[C@@H]3N1C2=O | inactive |
| CCN(CC(=O)NC(C)C)C(=O)c1cc(S(=O)(=O)N2CCCCC2)ccc1N1CCCCC1 | inactive |
| COc1ccc(CCOC2OC(CO)C(OC(=O)/C=C/c3ccc(O)c(OC)c3)C(O[C@H]3O[C@@H](C)[C@H](O)[C@@H](O)[C@H]3O)C2O)cc1O (stereo not given in full) | inactive |

| SMILES | Potency |
| --- | --- |
| COc1cc2c(-c3ccc4c(c3)OCO4)c(-c3ccsc3)oc(=O)c2cc1OC | inactive |
| O=C(CSc1nc(-c2ccccc2)cs1)Nc1cccc([N+](=O)[O-])c1 | 35.5 µM (active) |
| CC(C)N(C(=O)[C@H]1C[C@H](CC(=O)NCCC2=CCCCC2)C(=O)N2CCc3c([nH]c4cc(CCC(=O)N(C)C)ccc34)[C@]12C)C(C)C | inactive |
| CCC(C)c1ccc(NC(=O)COC(=O)C2CCCC2)cc1 (stereo not given) | inactive |
| CC1O[C@@H](OC2C(O)C(C)O[C@H](OC(=O)[C@]34CCC(C)(C)C[C@H]3C3=CCC5[C@@]6(C)CC(O)C(O[C@@H]7OC(CO)C(O)[C@@H](O)[C@@H]7O)[C@@](C)(C(=O)O)C6CC[C@@]5(C)[C@]3(CO)CC4)C2O[C@H]2OC(C)[C@@H](O[C@@H]3OCC(O[C@@H]4OC(CO)C(O)[C@H](O)C4O)[C@@H](O)[C@@H]3O)[C@H](O)C2O)C(O)C(O)C1O (stereo not given in full) | inactive |
| COc1ccc(CNC(=O)C[C@H]2C[C@H](C(=O)N3CCOCC3)[C@@]3(CCC4CCCC4)c4[nH]c5ccc(Cl)cc5c4CCN3C2=O)cc1OC | inactive |
| CC1(C)CC[C@@]2(C(=O)O)C(C1)C1=CCC3[C@@]4(C)CC[C@H](O)C(C)(C)C4CC[C@@]3(C)[C@]1(C)C[C@H]2O (stereo not given in full) | inactive |
| COc1ccc2[nH]c3c(c2c1)CCN1C(=O)C(CC(=O)NCc2cccc(C(F)(F)F)c2)C[C@H](C(=O)N2CCOCC2)[C@@]31C (stereo not given in full) | inactive |
| Cc1c(NC(=O)C(C)OC(=O)c2ccccc2O)c(=O)n(-c2ccccc2)n1C (stereo not given) | inactive |
| Cc1nn(-c2ccccc2)c(Cl)c1C(=O)Nc1ccccc1 | inactive |
| Cc1nn(-c2ccccc2)c(C)c1/C=C/C(=O)OC(C)C(N)=O (stereo not given) | inactive |
| CC(C)(C)OC(=O)C1=C(CO)CS[C@@H]2[C@H](NC(=O)Cc3ccccc3)C(=O)N12 | inactive |
| CCOC(=O)C1CCN(C(=O)CN2C(=O)NC(C)(c3ccc4cc(OC)ccc4c3)C2=O)CC1 (stereo not given) | inactive |
| Cc1cccc(NC(=O)c2ccc(S(=O)(=O)N(C)c3ccccc3)cc2)n1 | inactive |
| CC(C)c1cc(C(=O)N/N=C/C(Br)=C/c2ccccc2)n[nH]1 | inactive |
| Cc1ccc(NS(=O)(=O)c2ccc(C(C)C)cc2)cc1S(=O)(=O)N1CCOCC1 | inactive |
| CC[C@]12c3[nH]c4ccc(Cl)cc4c3CCN1C(=O)[C@@H](CC(=O)NCCCOC)C[C@@H]2C(=O)N1CCN(C(=O)c2ccco2)CC1 | inactive |
| O=C(NCCC(=O)N1O[C@@H]2C=C[C@H]1C2)OCC1c2ccccc2-c2ccccc21 | inactive |
| COc1cc(C(=O)OCc2cc(=O)n3ccsc3n2)ccc1OC(C)C | inactive |
| O=C(COc1ccc(F)cc1Br)NCC1COc2ccccc2O1 (stereo not given) | inactive |

| SMILES | Potency |
| --- | --- |
| COc1ccc(CNc2nc(NCc3ccc(OC)cc3)c3ncn(C4CCCC4)c3n2)cc1 | inactive |
| O=C(NCCc1ccccc1)c1ccc2c(c1)N(Cc1ccccc1)CCS2 | inactive |
| C[C@H](CO)N1C[C@H](C)[C@H](CN(C)C(=O)Nc2ccc(C(F)(F)F)cc2)Oc2c(NC(=O)c3ccncc3)cccc2C1=O | inactive |
| CC(=O)Nc1ccc(/C=C/C(=O)c2ccccc2)cc1 | 15.8 µM (active) |
| Cc1cc(N)n2nc(-c3ccc(C(C)(C)C)cc3)cc2n1 | 11.2 µM (active) |
| CC1CCN(C(=O)CCNC(=O)c2ccccc2)CC1 | inactive |
| COc1cc(C)ccc1OCC(=O)OCC(=O)c1ccc[nH]1 | inactive |
| COc1ccccc1N(CCOc1ccccc1)S(=O)(=O)c1ccccc1 | inactive |
| Cn1c(-c2ccc(C(F)(F)F)cc2)cc2onc(-c3ccccc3)c2c1=O | 22.4 µM (active) |
| COc1ccc(Br)cc1CN(C)C(=O)C1CC(=O)N(C2CCCC2)C1 (stereo not given) | inactive |
| CCOC(=O)C1CCCN(C(=O)CSc2nnc3nc(C)cc(C)n23)C1 (stereo not given) | inactive |
| CC(C)n1cnc2c(NCc3ccccc3)cc(OCC3CCN(C)CC3)cc21 | inactive |
| CN(c1ccccc1)S(=O)(=O)c1cc(C(=O)N2CCN(c3ncccn3)CC2)ccc1Cl | inactive |
| CCCCC[C@@H]1C=C(C(=O)O)[C@H](c2ccc(C#N)cc2)N1S(=O)(=O)c1ccc(C)cc1 | inactive |
| CC(C)N(C(=O)[C@H]1C[C@H](CC(=O)NC(C)(C)C)C(=O)N2CCc3c([nH]c4ccc(Cl)cc34)[C@]12C)C(C)C | inactive |
| O=C1CCC/C=C\C[C@@H](CC(=O)N(CCO)Cc2ccccc2)C(=O)NCCO1 | inactive |
| CN(C(=O)c1cccc(NC(=O)Cc2cccc([N+](=O)[O-])c2)c1)C1CCCCC1 | inactive |
| COc1ccc2[nH]c3c(c2c1)CCN1C(=O)C(CC(=O)NCCc2ccccn2)C[C@H](C(=O)N2CCOCC2)[C@@]31C (stereo not given in full) | inactive |
| CC[C@]1(C(=O)OC)[C@H]2C(=O)N(Cc3ccccc3)C(=O)[C@H]2[C@H]2CN=C(SCc3ccc(Cl)cc3)N21 | inactive |
| O=C(CSc1nc2ccccc2c(=O)n1-c1ccccc1F)N1CCOCC1 | inactive |

— PubChem BioAssay AID504706 (National Center for Advancing Translational Sciences (NCATS), 2011)
